# Reference: PubChem BioAssay (NCATS)
# A number with no mark means an inactive call. The source made the active and inactive calls. Calls follow the shape of the dose curve; as a rule, active = well fitted curve in the direction sought with a large enough effect; inactive = no such curve, though single readings can be large or run the other way.
# Biological target: Alpha-galactosidase A (Homo sapiens) (UniProt P06280)
# Test: Counterscreen for Glucocerebrosidase Inhibitors: qHTS Assay for Human alpha-Galactosidase at pH 4.5 (AID 992); also: 0% is about no effect
# Details: purified enzyme, fluorogenic substrate; series mostly up to 76.9 µM; activity change, negative = inhibition: at the top concentration
# Method in brief: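 Enzyme at 2 nM final was combined with compound (0.7 nM to 77 uM) and 80 uM 4-methylumbelliferyl alpha-D-galactopyranoside in 50 mM citric acid, 0.005% Tween-20, pH 4.5. After 20 min at room temperature, fluorescence was read (Ex 365/Em 440 nm); AC50 came from Hill fits.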
# Sequence of Alpha-galactosidase A (Homo sapiens) (P06280 whole entry, looked up): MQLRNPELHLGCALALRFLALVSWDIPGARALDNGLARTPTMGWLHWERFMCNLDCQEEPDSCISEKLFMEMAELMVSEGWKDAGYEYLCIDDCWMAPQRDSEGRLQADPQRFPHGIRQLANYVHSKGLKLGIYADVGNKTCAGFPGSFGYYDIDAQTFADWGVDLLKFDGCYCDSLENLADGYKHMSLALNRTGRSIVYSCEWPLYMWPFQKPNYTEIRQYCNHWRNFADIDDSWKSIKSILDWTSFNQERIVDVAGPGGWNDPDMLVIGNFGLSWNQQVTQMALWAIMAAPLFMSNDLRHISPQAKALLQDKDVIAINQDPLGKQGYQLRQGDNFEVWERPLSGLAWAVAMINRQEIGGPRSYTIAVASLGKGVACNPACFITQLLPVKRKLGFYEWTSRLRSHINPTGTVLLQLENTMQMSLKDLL
SMILES,"activity change, negative = inhibition",outcome
CC[C@H](NC(=O)c1c(C)c(-c2ccccc2)nc2ccccc12)c1ccccc1,-9.15%,–
c1ccc2c(c1)CC(N1CCN(c3cccc4c3OCCO4)CC1)C2,-4.06%,–
O=c1onc2cnc3ccccc3n12,-5.94%,–
COc1ccc(C(=O)NCc2cccnc2)cc1C(=O)NCc1cccnc1,0.171%,–
Nn1nnc2ccccc21,0.469%,–
O=C(O)Cc1ccc(O)c(O)c1,-0.624%,–
NOCC(=O)O,-4.01%,–
CNC(=O)c1cc2c(cn1)[nH]c1ccccc12,-0.306%,–
Oc1ccc(Cn2cc[nH]c2=S)cc1,-0.813%,–
COc1ccc(CCN(C)CCc2ccc(OC)c(OC)c2)cc1OC,-4.11%,–
N[C@@H](Cc1ccc(O)c(I)c1)C(=O)O,0.494%,–
CC[C@@H]1Cc2cc(O)ccc2C2=C1c1ccc(O)cc1C[C@H]2CC,80.4%,–
CC(C)(CO)Cc1cc(C(C)(C)C)c(O)c(C(C)(C)C)c1,-9.94%,–
Nc1ccc(-c2nc3ccc(-c4nc5ccc(N)cc5[nH]4)cc3[nH]2)cc1,-1.32%,–
CCN1C(=O)C=CC1=O,-2.28%,–
N=C(N)c1ccc(N)cc1,-2.38%,–
N#C/C(=C\c1ccc(O)c(O)c1)C(=O)NCCCNC(=O)/C(C#N)=C/c1ccc(O)c(O)c1,-5.4%,–
Nc1nc2[nH]c(=O)cnc2c(=O)[nH]1,-0.846%,–
CCn1c(=O)[nH]c2cc(Cl)c(Cl)cc21,3.01%,–
CC(=O)N[C@@H](Cc1c[nH]c2ccccc12)C(=O)OCc1cc(C(F)(F)F)cc(C(F)(F)F)c1,-11.3%,–

SMILES,"activity change, negative = inhibition",outcome
CCC(=O)N1CCN(C(=O)c2ccccc2)CC1,-1.29%,–
C#CCn1c(=O)c2c(ncn2C)n(C)c1=O,-1.62%,–
Clc1nccc2c1ccc1ccccc12,-2.22%,–
NC(N)=NC(N)=Nc1cccc(Cl)c1,3.28%,–
CSC(=N)N,-0.387%,–
NC(N)=[N+]1CCc2ccccc2C1,2.8%,–
CC(=O)NNC(=O)N1Cc2ccccc2Oc2ccc(Cl)cc21,7%,–
O=C(O)c1cccnc1C(=O)O,-3.59%,–
COc1cc2c(CCNC(C)=O)c[nH]c2cc1O,-1.88%,–
CC(C)NC[C@H](O)COc1ccc(CC(N)=O)cc1,–,inactive
NC(=O)c1ccccc1,0.931%,–
N[C@@H](CS(=O)O)C(=O)O,-0.808%,–
Cn1c(=O)c2[nH]c(C3CCCC3)nc2n(C)c1=O,-1.11%,–
S=C(S)N1CCCC1,-0.0853%,–
O=[N+]([O-])c1cccc2c(Br)[nH]nc12,-5.81%,–
CCSC(=N)N,-2.49%,–
O=C(O)C1=CC(=C(c2ccc(O)c(C(=O)O)c2)c2ccc(O)c(C(=O)O)c2)C=CC1=O,-12.2%,–
C=CC[C@H](N)C(=O)O,3.37%,–
CC(=O)C(C)=O,0.837%,–
